FXIa inh mix: FXIa protease inhibitors in compound pools, primary screen, biochemical, 10-compound mixtures | Coagulation factor XI (Homo sapiens), P03951 | purified FXIa, fluorogenic substrate, pooled mixtures | inhibition, % at 5 µM | actives 0.19% (n = 62,000) | AID 680, 2007;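 note: each value is inhibition by a whole ten-compound pool holding the compound; 0% = enzyme with no mixture and 100% = wells lacking enzyme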
C1s inh: complement C1s protease inhibitors, primary screen, biochemical, 10-compound mixtures; purified C1s, fluorogenic AMC substrate, pooled mixtures; mean inhibition % of two 10-compound mixtures (active compounds read high), % at 5 µM (by protocol); actives 0.16% (n = 62,000);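 active = inhibition above 20% in each of the two 10-compound mixture wells holding the compound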;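 note: 0% = enzyme wells lacking compound mixture and 100% = no-enzyme blank wells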
FXIIa mix inh: human factor XIIa inhibitors, primary screen, biochemical, pooled compound mixtures, fluorogenic substrate. Coagulation factor XII (Homo sapiens), P00748. purified FXIIa. inhibition, % at 5 µM. actives 0.2% (n = 62,000);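 note: 0% = enzyme without compound and 100% = no enzyme blank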
Target sequence (P00748 20-372 limits assumed): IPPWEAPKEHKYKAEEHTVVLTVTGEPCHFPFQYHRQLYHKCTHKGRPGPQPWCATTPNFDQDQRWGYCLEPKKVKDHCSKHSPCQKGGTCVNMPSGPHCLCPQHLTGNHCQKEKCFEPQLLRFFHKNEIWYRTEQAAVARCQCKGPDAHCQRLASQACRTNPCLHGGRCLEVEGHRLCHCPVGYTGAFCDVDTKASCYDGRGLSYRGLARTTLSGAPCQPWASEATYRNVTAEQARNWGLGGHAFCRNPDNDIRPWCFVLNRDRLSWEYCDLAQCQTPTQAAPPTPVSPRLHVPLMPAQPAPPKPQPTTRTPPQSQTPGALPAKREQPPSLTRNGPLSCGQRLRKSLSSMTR
Target sequence (P00748 373-615 limits assumed): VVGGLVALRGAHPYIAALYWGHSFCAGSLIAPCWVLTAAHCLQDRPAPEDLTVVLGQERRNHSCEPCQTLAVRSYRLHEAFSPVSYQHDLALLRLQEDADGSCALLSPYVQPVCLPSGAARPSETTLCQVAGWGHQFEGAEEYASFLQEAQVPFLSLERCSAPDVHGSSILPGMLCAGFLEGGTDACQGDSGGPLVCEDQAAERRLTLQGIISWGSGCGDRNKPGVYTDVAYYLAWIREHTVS
Cathepsin G inh: human cathepsin G inhibitors, primary screen, biochemical, pooled compound mixtures, AMC fluorescence. P08311. purified enzyme, AMC-tetrapeptide fluorescence. inhibition, % at 5 µM (by protocol). actives 0.2% (n = 62,000). AID 581, 2007;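 active = inhibition above 20% in each of the two mixture wells holding the compound; inactive = inhibition of 20% or less in either well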;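 note: 0% = enzyme control without mixture and 100% = blank lacking enzyme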
WNV protease inh: inhibitors of WNV NS2B-NS3 protease, primary screen, biochemical, fluorogenic substrate. AID 577, 2007. z-score (no concentration beside the values). fluorogenic substrate Ex360/Em465; active compounds read low. actives 0.18% (n = 65,000); in the data active = z-score below about -3
Active calls of the source: *; nt = not tested or not shown; ! = repeats disagree. An excerpt weighted towards active compounds, which were near 0.76% of everything screened. Cut-off read from the data, not from the text of the source, unless noted: active = inhibition above about 20% (passing the limit was not always enough); inactive = the rest.

SMILES | FXIa inh mix | C1s inh | FXIIa mix inh | Cathepsin G inh | WNV protease inh
CN(C)/C=C1/Sc2ccccc2C1=O | 3 | -34 | -1 | -1 | -4.1*
CCOc1ccc(N2C(=O)CC(N3CCN(c4ccccc4F)CC3)C2=O)cc1 (stereo not drawn) | 2 | 24* | 1 | 13 | -0.25
COC(=O)c1ccc(C(=O)OC)c(NC(=O)c2ocnc2C)c1 | 1 | 14 | 12 | 10 | 0.02
Cc1ccccc1Cn1nc(C)c(NC(=O)c2noc3c2CC(C(C)(C)C)CC3)c1C (stereo not drawn) | -1 | 15 | 10 | 6 | 0.26
O=C(OCCN1C(=O)c2ccccc2C1=O)c1cc(S(=O)(=O)N2CCOCC2)ccc1F | 4 | 6 | 6 | 9 | -3.1*
CCOc1cc2c(cc1OCC)C(c1cc(OC)c(O)c(OC)c1)NCC2 (stereo not drawn) | 5 | -10 | 24* | 1 | 1.7
N#C/C=C1/NC(=O)c2ccccc2S1 | -3 | 6 | -17 | 0 | -0.82
CCCCOc1ccc(OCCNS(=O)(=O)N(C)C)cc1 | 6 | -31 | -4 | -1 | -1.4
C=CCn1c(SC(C)C(=O)NC2(C#N)CCCCC2)nnc1-c1ccc(OC)cc1 (stereo not drawn) | 22* | 3 | 4 | 8 | 0.47
CCn1c(SC(=O)NC2CCCCC2)nnc1-c1cccs1 | 5 | -27 | 2 | -4 | -0.09
CCCCNC(=O)c1cc(-c2ccc(OC)c(OC)c2)on1 | 7 | 16 | 1 | 20 | -0.66
CC(C)(C)C(=O)/C=C(N)/C=C/c1ccccc1 | 2 | -2 | 4 | -1 | 1.2
O=C(OC1CCCCC1)c1ccc2c(c1)C1C=CCC1C(C(=O)O)N2 (stereo not drawn) | -5 | -46 | 4 | -16 | -5.6*
O=C(CCN1C(=O)c2ccccc2C1=O)Nc1ccc(S(=O)(=O)N2CCOCC2)cc1 | 5 | -2 | 5 | 0 | -1.3
CN1C(=O)N(CN2CCCCC2)C2C1N(C)C(=O)N2CN1CCCCC1 (stereo not drawn) | 5 | -3 | 5 | 0 | -12*
Cc1cccc(-n2nnc(C(=O)Nc3ccc(F)cc3)c2N)c1 | 10 | 25 | 5 | 51* | -0.85
Cc1cccc(-n2c(Cc3cc(=O)[nH]c(=O)[nH]3)nnc2SCC(=O)N2CCCCC2)c1 | 21* | -5 | 11 | 0 | -1.3
COc1ccc(CNC(=O)c2cc(-c3ccc(OC)c(OC)c3)on2)cc1 | 10 | 22* | 0 | 32* | -0.2
O=C(Nc1ccc(CN2CCOCC2)cc1)c1cc2ccccc2o1 | -2 | -1 | 12 | 0 | 0.18
Cc1ccc(C2CC(C(F)(F)F)n3ncc(C(=O)NCc4ccco4)c3N2)cc1 (stereo not drawn) | -2 | -19 | 5 | -6 | -0.01
O=C(NCCN1CCOCC1)c1cc2ccccc2o1 | 9 | 5 | 34* | -1 | -0.91
COc1ccc(-c2cc(C(=O)NCc3ccc(Cl)cc3)no2)cc1OC | 14 | 7 | 9 | 55* | 0.24
Cc1ccc(-n2c(SCC(=O)N3CCCC3)nc3c(c2=O)SCC3)cc1 | 7 | 21* | 1 | 11 | 0.08
COc1cccc(-c2cc(C(=O)NCCc3ccccc3)no2)c1 | 4 | 16 | 1 | 22* | -0.99
CC(=O)N=c1c(C#N)cc2c(=O)n3cccc(C)c3nc2n1CC(C)C | -23 | -115 | -16 | -14 | 1.4
SMILES | FXIa inh mix | C1s inh | FXIIa mix inh | Cathepsin G inh | WNV protease inh
COc1cccc(-n2c(SCC(=O)N3CCOCC3)nnc2-c2c[nH]c3ccccc23)c1 | 24* | -5 | 6 | 6 | -0.3
Cc1ccc(NS(=O)(=O)c2cc(C(=O)N3CCOCC3)ccc2C)cc1C | 7 | 21* | 3 | 14 | 0.11
COc1cc(OC)cc(C(=O)NCc2cccnc2)c1 | -10 | -25 | 4 | -7 | 2.2
COc1ccccc1-n1c(SCC(=O)N2CCOCC2)nc(O)c(Cc2ccccc2)c1=O | 3 | -14 | 0 | -7 | -8.6*
CS(=O)(=O)N(CC(=O)N1CCCCC1)C1CCCCC1 | 0 | 2 | -17 | 0 | 1.1
CCCOc1ccc(N2C(=O)CC(N3CCN(c4ccccc4OC)CC3)C2=O)cc1 (stereo not drawn) | 5 | -4 | 0 | 4 | 1.3
COc1ccc(-c2cc(C(=O)NCc3ccccc3)no2)cc1OC | 8 | -11 | 1 | 11 | 0.95
CCCCNC(=O)CN1C(=O)C(CC)Oc2ccc(Cl)cc21 (stereo not drawn) | 4 | -9 | 20* | 9 | 0.62

Screens (PubChem)
